Screens: PubChem, National Center for Advancing Translational Sciences (NCATS)
Shiga inhibitor: inhibitors of Shiga toxin in Vero cells; actives 9.2% (n = 290,000); Vero cells, Shiga toxin protein synthesis inhibition reporter; inhibition, % at 38.7 µM; AID 2315; in the data active = inhibition mostly above about 28%, no sharp cut-off; inactive = mostly below about 43%; also: 0% is about no effect
CHX counter: affects cycloheximide protein synthesis inhibition readout, counter-screen; cell reporter, cycloheximide protein synthesis inhibition counterscreen; max response, %; actives 12% (n = 300,000); AID 2314; in the data active = max response mostly above about 13%, no sharp cut-off; inactive = mostly below about 14%; also: read at 38.3 µM for the half of the compounds with a filed dose; 0% is about no effect
Pf growth 96h: P. falciparum growth inhibition at 96 hours | Potency, µM (highest dose often 28.7 µM), for the others: top-dose activity change, negative = inhibition, usual class: inhibitors | P. falciparum luciferase reporter growth, 96 h | actives 6.9% (n = 320,000) | AID 504834; also: potency is read from the fitted curve at half-maximal effect; % is scaled to controls: 0 for no effect and ±100 for the full control effect
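96 h incubation, 37 C, 5% CO2, of luciferase-reporter P. falciparum-infected RBCs (2% hematocrit, 0.05% parasitemia final) with test compounds; endpoint luminescence.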
Pf growth 48h: inhibits P. falciparum growth in the first generation, 48 h; Potency, µM (series often up to 28.7 µM), inactives show at the highest dose activity change, negative = inhibition, actives largely listed as inhibitors; actives 5.9% (n = 310,000); P. falciparum luciferase growth in erythrocytes, 48 h; also: potency is read from the fitted curve at half-maximal effect; % is scaled to controls: 0 for no effect and ±100 for the full control effect
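Compounds are pin-transferred into medium, infected erythrocytes (2% hematocrit, 0.1% parasitemia final) are added, and plates sit one parasite generation at 37 C in 5% CO2. Detection reagent is then added and luminescence measured.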
* hit, by the source's call; [ ] = another dose, or the depositor's remark. A selection: hits, their analogues and other compounds. The true share with any hit is near 21%. Unless noted, calls follow the shape of the dose curve; as a rule, active = well fitted inhibition curve with a large enough effect; inconclusive = small, poorly fitted or top-dose-only effect, or another doubt; inactive = no such curve, though single readings can be large or run the other way.

CC(C)(C)NCC(O)COc1ccccc1C1CCCC1 (configuration not stated) was read as Pf growth 96h 5.2µM* and Pf growth 48h 2.6µM*.
Screening COCCCNC(=O)C1CC(=O)OC1c1ccc(OC)c(OC)c1 (configuration not stated) returned Shiga inhibitor -10, CHX counter 1 and Pf growth 96h 1%.
COc1ccc(C(=O)NCc2nc3ccccc3[nH]2)cc1OC was read as Shiga inhibitor -8, CHX counter -2, Pf growth 96h 46% and Pf growth 48h 22%.
COc1cc2[nH]c(=O)n(CCC(=O)N3CCN(c4cc(Cl)ccc4C)CC3)c(=O)c2cc1OC was read as Shiga inhibitor 8, CHX counter -2, Pf growth 96h 0% and Pf growth 48h 12µM*.
Screening COc1ccc(/C=C2/Sc3ccc(C(=O)NCCCN4CCOCC4)cc3NC2=O)cc1OC returned Shiga inhibitor -3, CHX counter -1, Pf growth 96h inconclusive and Pf growth 48h inconclusive.
Screening CCC(=O)N/C(=N/c1nc(C)cc(C)n1)Nc1ccc(OC)cc1 returned Shiga inhibitor 2, CHX counter -4, Pf growth 96h 15µM* and Pf growth 48h -19%.
For Cc1ccccc1NC(=O)Cc1nc(COC(=O)CNS(=O)(=O)c2cccc(Br)c2)cs1 the results were Shiga inhibitor -9, CHX counter -6, Pf growth 96h 1% and Pf growth 48h 4%.
For CC(C(=O)OCC(=O)Nc1cccc(S(=O)(=O)N(C)C)c1)N1C(=O)c2ccccc2C1=O (configuration not stated) the results were Shiga inhibitor -18, CHX counter -2, Pf growth 96h 14% and Pf growth 48h 0%.
`Cc1cccn2c(/C=N/OCc3ccc(F)cc3)c(-c3ccc(Cl)cc3)nc12` gave Shiga inhibitor -4, CHX counter -2, Pf growth 96h 12µM* and Pf growth 48h inconclusive.
CCCCNc1n[n+](C)c(-c2cccc(C)c2)s1 was read as Shiga inhibitor 21, CHX counter 1, Pf growth 96h 16% and Pf growth 48h -2%.
`N#Cc1c(NC(=O)/C=C/c2ccco2)sc2c1CCCC2` gave Shiga inhibitor 67*, CHX counter 51*, Pf growth 96h 9% and Pf growth 48h 275%.
Screening CC(C)NC(=O)C(=O)Nc1cc2c3c(c1)C(C)C(=O)N3CCC2 (configuration not stated) returned Shiga inhibitor 3, CHX counter 4, Pf growth 96h 36% and Pf growth 48h 7%.
For O=C1C(c2cc(=O)c3ccccc3[nH]2)=C(O)c2ccccc21 the results were Shiga inhibitor 137*, CHX counter 42*, Pf growth 96h -22% and Pf growth 48h -9%.
Screening Cc1ccc(NC(=O)CCCc2ccccc2)nc1 returned Shiga inhibitor 89*, CHX counter 44*, Pf growth 96h 13% and Pf growth 48h 68%.
For O=C(NCCc1ccc(C(F)(F)F)cc1)C1CCC(=O)N(CCCc2ccccc2)C1 (configuration not stated) the results were Shiga inhibitor -8, CHX counter -2, Pf growth 96h -4% and Pf growth 48h 9%.
For Cc1ncc(CN2CCCC(C(=O)Nc3ccc(-n4ccnc4C)cc3)C2)cn1 (configuration not stated) the results were Shiga inhibitor 4, CHX counter -3, Pf growth 96h 5% and Pf growth 48h 14%.
Screening CC(=O)Nc1ccccc1NS(=O)(=O)c1ccccc1NO returned Shiga inhibitor 3 and CHX counter -1.
For O=[N+]([O-])c1ccc(N/N=C/c2cccc(O)c2O)cc1 the results were CHX counter 27*, Pf growth 96h inconclusive and Pf growth 48h 51%.
For COC(=O)C(C)Sc1nc(NCc2ccccc2)nc(N(C)C)n1 (configuration not stated) the results were Shiga inhibitor -5, CHX counter 0, Pf growth 96h -20% and Pf growth 48h -19%.
CC1CCCCC1NC(=O)c1cccc(S(=O)(=O)N2CCN(Cc3ccccc3)CC2)c1 (configuration not stated) was read as Pf growth 96h 15µM* and Pf growth 48h 17µM*.
`Cc1ccccc1/C=N\NC(=O)c1ccccc1-n1cccc1` gave Shiga inhibitor 29, CHX counter 10, Pf growth 96h inconclusive and Pf growth 48h 28%.
`Cc1cccc(/C(N)=N/OC(=O)CCCc2ccccc2)c1` gave Shiga inhibitor 66*, CHX counter 57*, Pf growth 96h -10% and Pf growth 48h 47%.
Cc1cc([N+](=O)[O-])cc(C)c1OCC(=O)N/N=C/c1ccc(OC(=O)c2ccccc2Br)cc1 was read as Shiga inhibitor 10, CHX counter 0, Pf growth 96h 10µM* and Pf growth 48h 3%.
`CC[C@H](C)[C@H](NC(=O)[C@H](CC(C)C)NC(=O)[C@@H](N)CO)C(=O)NCC(=O)N[C@@H](CCCCN)C(=O)N[C@H](C(=O)O)C(C)C` gave Shiga inhibitor 12 and CHX counter -4.
Screening COc1ccc(C(C)C)cc1S(=O)(=O)n1ccnc1C returned Shiga inhibitor 7, CHX counter -4, Pf growth 96h inconclusive and Pf growth 48h inconclusive.
CCc1ccc(N(C(=O)c2ccco2)C(C(=O)NC2CCCC2)c2ccncc2)cc1 (configuration not stated) was read as Shiga inhibitor 74*, CHX counter 15*, Pf growth 96h inconclusive and Pf growth 48h -13%.
CCC(C)(C)NC(=O)CN(C(=O)c1ccc(N2CCCC2)nc1)c1ccc(F)cc1 was read as Shiga inhibitor 4, CHX counter 7, Pf growth 96h inconclusive and Pf growth 48h 4.1µM*.
For O=C(NCCCc1ccccc1)c1ccccc1 the results were Shiga inhibitor 76*, CHX counter 40*, Pf growth 96h 9.3µM* and Pf growth 48h 30%.
For CC1CC(C)CN(C(=O)CCNC(=O)c2ccccc2Cl)C1 (configuration not stated) the results were Shiga inhibitor -12, CHX counter 2, Pf growth 96h 0.47µM* and Pf growth 48h 0.93µM*.
For COc1ccc2nc(NC(=O)c3cccc(S(=O)(=O)N4CCOCC4)c3)sc2c1 the results were Shiga inhibitor 39, CHX counter 14, Pf growth 96h inconclusive and Pf growth 48h -3%.
`Cc1ccc(-c2csc3ncnc(SCC(=O)O)c23)cc1` gave Shiga inhibitor 9, CHX counter -1, Pf growth 96h 75% and Pf growth 48h 55%.
Cc1cc(C)nc(N/N=C/c2cc(Br)ccc2O)n1 was read as Shiga inhibitor 39, CHX counter 28*, Pf growth 96h inconclusive and Pf growth 48h inconclusive.
`CC(Oc1ccc2ccccc2c1)C(=O)NNC(=O)Nc1ccccc1` (configuration not stated) gave Shiga inhibitor -5, CHX counter -4, Pf growth 96h inconclusive and Pf growth 48h -3%.
Screening O=C(NCc1cccnc1)c1cccc(S(=O)(=O)N2CCCC2)c1 returned Shiga inhibitor -19, CHX counter 52*, Pf growth 96h 7% and Pf growth 48h -21%.
COC(=O)C1=C(C)N(Cc2ccccc2)C(=S)N[C@H]1c1cccc(C(F)(F)F)c1 was read as Shiga inhibitor 28*, CHX counter 19*, Pf growth 96h 43% and Pf growth 48h inconclusive.
CC(C)(C)OC(=O)N1CCC[C@H]1C(=O)OCC(=O)Nc1cc(S(C)(=O)=O)ccc1Cl was read as Pf growth 96h -4% and Pf growth 48h 5%.
